Data taken from the supplement of paper PMC10849652.
The full data set covers some 8,800 targets. This sample favours those with a hit. About 0.5% of all pairs of compound and target were hits.

Experiments:
Experiment in all cases: log2 fold change, soluble protein after heating vs DMSO (PISA); higher = thermal stabilisation; K562 lysate, 10 uM; active = over 0.2 and 3.5 SD of the protein, either way, in both replicates (recomputed)
[1] = compound: C1=CC=C(C=C1)[C@H](COC2=CC3=C(C=C2)NC(=O)N3)NC(=O)C4=CC=CN(C4=O)CC5=CC(=C(C=C5)F)F
Method in brief: (§1)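 Following dounce homogenisation of K562 pellets in PBS pH 7.4 with 1 mM MgCl2, crude extract at 1 mg/mL protein was incubated for 30 min with 10 μM compound. Aliquots were then heated for 3 min over 48°C-58°C and pooled, NP-40 was added to 0.5% at 4°C, and soluble protein was recovered as the supernatant at 21,000xg for 90 min. Channel-sum-equalised TMTpro 16plex LC-MS/MS quantified this protein. Each value, from duplicates, is a log-two fold change in thermal stability relative to solvent controls.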

[2] = compound: CC1=C(SC2=C1C(=N[C@H](C3=NN=C(N32)C)CC(=O)N)C4=CC=C(C=C4)Cl)C
Method in brief: as §1

[3] = compound: CC1=C2C(=CC=C1)N=C(N(C2=O)C3=CC=CC=C3C)CN4C=NC5=C(N=CN=C54)N
Method in brief: as §1

[4] = compound: Cc1sc2c(c1C)C(c1ccc(Cl)cc1)=N[C@@H](CC(=O)OC(C)(C)C)c1nnc(C)n1-2
Method in brief: as §1

[5] = compound: c1ccc([C@@H]2C[C@H]2NC2CCNCC2)cc1
Method in brief: as §1

Measured: log2 fold change

ZMYM2 (UniProt Q9UBW7)
inactive: [1] 0.105 | [2] 0.07 | [3] 0.062 | [4] 0.015 | [5] 0.183

USP9X (UniProt Q93008)
Chain of UniProt Q93008 (Q93008 whole entry, looked up): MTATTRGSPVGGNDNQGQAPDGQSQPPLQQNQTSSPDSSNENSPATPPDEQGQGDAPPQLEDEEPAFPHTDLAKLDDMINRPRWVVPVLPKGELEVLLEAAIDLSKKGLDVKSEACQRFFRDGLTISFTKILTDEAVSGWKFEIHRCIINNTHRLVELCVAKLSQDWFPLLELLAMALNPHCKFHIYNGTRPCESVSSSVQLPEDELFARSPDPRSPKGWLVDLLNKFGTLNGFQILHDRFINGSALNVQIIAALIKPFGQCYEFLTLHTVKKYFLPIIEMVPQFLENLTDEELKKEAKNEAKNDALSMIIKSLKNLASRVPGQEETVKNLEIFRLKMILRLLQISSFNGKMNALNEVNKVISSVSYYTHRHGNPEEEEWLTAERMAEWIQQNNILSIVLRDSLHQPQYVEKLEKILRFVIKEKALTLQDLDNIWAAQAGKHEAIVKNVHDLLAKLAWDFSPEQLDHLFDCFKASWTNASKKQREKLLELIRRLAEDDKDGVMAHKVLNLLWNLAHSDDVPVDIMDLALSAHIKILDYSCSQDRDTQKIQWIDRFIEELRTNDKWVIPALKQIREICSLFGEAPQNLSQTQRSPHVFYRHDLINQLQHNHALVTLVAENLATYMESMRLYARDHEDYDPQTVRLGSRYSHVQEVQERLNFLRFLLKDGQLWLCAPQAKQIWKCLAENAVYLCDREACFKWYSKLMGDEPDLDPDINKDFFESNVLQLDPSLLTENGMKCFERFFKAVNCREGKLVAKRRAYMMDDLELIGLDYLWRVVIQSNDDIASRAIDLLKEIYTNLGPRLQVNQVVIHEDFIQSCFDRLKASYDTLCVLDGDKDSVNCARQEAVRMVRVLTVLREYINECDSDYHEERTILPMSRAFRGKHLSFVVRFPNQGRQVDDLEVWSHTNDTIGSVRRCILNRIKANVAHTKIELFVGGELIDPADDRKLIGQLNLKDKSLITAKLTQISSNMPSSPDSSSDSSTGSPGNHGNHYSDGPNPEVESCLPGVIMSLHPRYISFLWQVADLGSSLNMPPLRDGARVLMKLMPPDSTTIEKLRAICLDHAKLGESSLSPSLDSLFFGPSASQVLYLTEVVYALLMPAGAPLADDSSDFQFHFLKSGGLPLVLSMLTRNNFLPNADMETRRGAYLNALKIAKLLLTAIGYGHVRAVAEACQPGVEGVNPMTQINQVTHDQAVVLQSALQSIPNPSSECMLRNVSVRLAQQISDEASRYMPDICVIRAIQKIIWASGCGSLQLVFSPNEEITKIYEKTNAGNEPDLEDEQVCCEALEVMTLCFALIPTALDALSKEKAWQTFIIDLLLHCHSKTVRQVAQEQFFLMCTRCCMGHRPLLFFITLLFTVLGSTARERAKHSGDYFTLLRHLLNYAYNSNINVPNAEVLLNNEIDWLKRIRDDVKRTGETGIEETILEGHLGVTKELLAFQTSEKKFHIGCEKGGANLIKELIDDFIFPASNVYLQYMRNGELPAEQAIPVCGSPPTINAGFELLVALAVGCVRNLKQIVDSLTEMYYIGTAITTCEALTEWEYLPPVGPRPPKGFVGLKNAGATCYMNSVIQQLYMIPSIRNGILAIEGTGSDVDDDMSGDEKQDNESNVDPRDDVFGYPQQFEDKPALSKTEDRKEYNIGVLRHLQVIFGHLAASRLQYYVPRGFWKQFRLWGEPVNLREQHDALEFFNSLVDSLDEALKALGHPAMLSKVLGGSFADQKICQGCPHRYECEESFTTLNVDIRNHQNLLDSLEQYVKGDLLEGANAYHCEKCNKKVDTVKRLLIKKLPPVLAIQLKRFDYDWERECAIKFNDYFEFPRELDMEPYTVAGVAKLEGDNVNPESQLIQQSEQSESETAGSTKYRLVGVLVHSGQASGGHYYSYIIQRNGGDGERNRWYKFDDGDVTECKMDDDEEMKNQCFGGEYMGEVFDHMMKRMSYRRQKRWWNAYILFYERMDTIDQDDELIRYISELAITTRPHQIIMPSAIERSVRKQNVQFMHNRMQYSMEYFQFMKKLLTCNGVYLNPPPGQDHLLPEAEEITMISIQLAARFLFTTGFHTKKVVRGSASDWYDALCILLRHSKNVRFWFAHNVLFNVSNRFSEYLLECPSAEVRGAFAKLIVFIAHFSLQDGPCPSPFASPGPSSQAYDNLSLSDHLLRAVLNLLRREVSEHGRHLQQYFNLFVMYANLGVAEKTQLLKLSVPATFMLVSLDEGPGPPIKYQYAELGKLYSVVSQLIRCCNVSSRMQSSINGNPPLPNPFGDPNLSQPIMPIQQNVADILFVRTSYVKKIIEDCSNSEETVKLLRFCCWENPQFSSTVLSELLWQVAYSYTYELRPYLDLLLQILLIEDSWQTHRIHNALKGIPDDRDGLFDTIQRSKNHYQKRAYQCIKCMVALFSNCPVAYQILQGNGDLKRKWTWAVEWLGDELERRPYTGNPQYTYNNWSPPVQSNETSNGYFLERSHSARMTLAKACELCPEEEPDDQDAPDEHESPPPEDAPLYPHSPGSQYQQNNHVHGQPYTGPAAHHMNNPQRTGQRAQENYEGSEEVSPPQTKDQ
inactive: [1] -0.033 | [2] 0.005 | [3] 0.014 | [4] 0.008 | [5] -0.001

VRK2 (UniProt Q86Y07)
inactive: [1] 0.004 | [2] 0 | [3] -0.242 | [4] -0.023 | [5] -0.018

YRDC (UniProt Q86U90)
inactive: [1] -0.009 | [2] 0.02 | [3] -0.046 | [4] -0.029 | [5] -0.053

ULK3 isoform 4 (UniProt Q6PHR2)
inactive: [1] -0.015 | [2] 0.043 | [3] -0.117 | [4] -0.026 | [5] 0.125

ZNF318 (UniProt Q5VUA4)
inactive: [1] -0.017 | [2] 0.133 | [3] 0 | [4] 0.018 | [5] 0.038

VTN (UniProt P04004)
inactive: [1] -0.009 | [2] -0.039 | [3] -0.094 | [4] -0.053 | [5] -0.222

ZHX1 (UniProt Q9UKY1)
inactive: [1] 0.016 | [2] 0.036 | [3] 0.022 | [4] -0.224 | [5] -0.22

WDR7 (UniProt Q9Y4E6)
inactive: [1] 0.055 | [2] 0.011 | [3] 0.019 | [4] 0.029 | [5] -0.027

VRK1 (UniProt Q99986)
inactive: [1] -0.002 | [2] 0.017 | [3] 0.023 | [4] -0.005 | [5] 0.034

WAC (UniProt Q9BTA9)
inactive: [1] -0.03 | [2] 0.056 | [3] -0.013 | [4] 0.041 | [5] 0.037

UQCRC2 (UniProt P22695)
inactive: [1] 0.003 | [2] 0.037 | [3] -0.007 | [4] 0.006 | [5] -0.015

UTP18 (UniProt Q9Y5J1)
inactive: [1] 0.117 | [2] -0.005 | [3] -0.088 | [4] -0.013 | [5] 0.059

ZSWIM8 isoform 4 (UniProt A7E2V4)
inactive: [1] 0.076 | [2] -0.038 | [3] 0.071 | [4] 0.013 | [5] 0.03

ZC3H13 (UniProt Q5T200)
inactive: [1] -0.005 | [2] -0.039 | [3] 0.013 | [4] -0.061 | [5] 0.136

WEE1 (UniProt P30291)
inactive: [1] -0.002 | [2] -0.099 | [3] -0.047 | [4] 0.03

ZFYVE19 isoform 3 (UniProt Q96K21)
inactive: [1] 0.062 | [2] -0.075

VCPIP1 (UniProt Q96JH7)
inactive: [1] -0.025 | [2] -0.008 | [3] 0.002 | [4] -0.052 | [5] -0.002

XPO1 (UniProt O14980)
inactive: [1] -0.024 | [2] 0.023 | [3] 0.012 | [4] 0.008 | [5] 0.023

VPS35L (UniProt Q7Z3J2)
inactive: [1] 0.013 | [2] 0.004 | [3] 0.044 | [4] -0.032 | [5] 0.013

VPS13C (UniProt Q709C8)
inactive: [1] -0.111 | [2] -0.002 | [3] 0.061 | [4] 0.018 | [5] 0.008

ZNHIT6 (UniProt Q9NWK9)
inactive: [1] 0.106 | [2] -0.063 | [3] 0.013 | [4] 0.089 | [5] 0.008

USP10 isoform 2 (UniProt Q14694)
inactive: [1] -0.038 | [2] 0.029 | [3] 0 | [4] -0.013 | [5] 0.023

VPS28 (UniProt Q9UK41)
inactive: [1] -0.087 | [2] -0.04 | [3] -0.013 | [4] 0.073 | [5] 0

UNC45A (UniProt Q9H3U1)
inactive: [1] -0.036 | [2] -0.011 | [3] 0.036 | [4] 0.004 | [5] 0.039

WRNIP1 (UniProt Q96S55)
inactive: [1] -0.051 | [2] -0.033 | [3] 0.024 | [4] 0.016 | [5] 0.06

WDR62 isoform 4 (UniProt O43379)
Chain of UniProt O43379 (O43379 whole entry, looked up): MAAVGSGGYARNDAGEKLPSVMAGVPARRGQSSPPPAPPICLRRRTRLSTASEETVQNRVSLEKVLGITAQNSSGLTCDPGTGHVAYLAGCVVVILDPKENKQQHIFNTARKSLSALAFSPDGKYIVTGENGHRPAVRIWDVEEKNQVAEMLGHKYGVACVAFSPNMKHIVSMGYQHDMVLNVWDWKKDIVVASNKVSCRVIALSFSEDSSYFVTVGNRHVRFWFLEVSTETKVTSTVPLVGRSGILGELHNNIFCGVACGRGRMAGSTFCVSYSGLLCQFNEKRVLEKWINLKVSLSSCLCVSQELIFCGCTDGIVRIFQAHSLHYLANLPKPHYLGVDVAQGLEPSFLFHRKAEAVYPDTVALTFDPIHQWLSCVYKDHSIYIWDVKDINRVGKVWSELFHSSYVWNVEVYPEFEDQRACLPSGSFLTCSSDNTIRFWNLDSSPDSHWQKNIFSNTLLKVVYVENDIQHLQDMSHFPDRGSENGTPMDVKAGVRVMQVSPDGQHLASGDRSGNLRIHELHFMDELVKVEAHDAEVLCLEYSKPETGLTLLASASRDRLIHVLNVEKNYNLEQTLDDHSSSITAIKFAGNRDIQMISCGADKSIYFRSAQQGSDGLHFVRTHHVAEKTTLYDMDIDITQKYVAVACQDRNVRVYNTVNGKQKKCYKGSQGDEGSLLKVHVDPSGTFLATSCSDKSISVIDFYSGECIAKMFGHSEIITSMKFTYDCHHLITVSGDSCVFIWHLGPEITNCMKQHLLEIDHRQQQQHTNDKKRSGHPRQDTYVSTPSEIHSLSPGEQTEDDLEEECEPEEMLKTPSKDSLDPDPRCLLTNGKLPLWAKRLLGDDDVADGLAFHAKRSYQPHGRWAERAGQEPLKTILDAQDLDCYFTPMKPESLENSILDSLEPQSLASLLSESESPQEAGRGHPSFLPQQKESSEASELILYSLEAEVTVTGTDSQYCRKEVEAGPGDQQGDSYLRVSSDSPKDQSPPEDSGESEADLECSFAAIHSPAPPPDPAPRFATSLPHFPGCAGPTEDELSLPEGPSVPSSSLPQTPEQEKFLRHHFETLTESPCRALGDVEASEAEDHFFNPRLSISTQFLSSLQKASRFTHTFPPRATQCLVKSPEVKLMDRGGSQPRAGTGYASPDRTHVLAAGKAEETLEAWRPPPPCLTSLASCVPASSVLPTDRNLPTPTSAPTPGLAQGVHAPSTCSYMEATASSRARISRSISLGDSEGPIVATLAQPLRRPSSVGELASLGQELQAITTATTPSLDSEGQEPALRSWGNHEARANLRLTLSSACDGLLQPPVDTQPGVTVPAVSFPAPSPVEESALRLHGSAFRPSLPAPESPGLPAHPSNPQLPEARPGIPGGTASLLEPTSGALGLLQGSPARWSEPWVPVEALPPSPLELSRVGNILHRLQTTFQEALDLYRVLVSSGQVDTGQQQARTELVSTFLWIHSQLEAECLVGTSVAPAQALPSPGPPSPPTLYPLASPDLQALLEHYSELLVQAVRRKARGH
inactive: [1] 0.026 | [2] -0.004 | [3] -0.011 | [4] 0.003 | [5] 0.038

ZMYM4 (UniProt Q5VZL5)
inactive: [1] 0.133 | [2] -0.081 | [3] -0.054 | [4] -0.023 | [5] 0.011

ZZEF1 (UniProt O43149)
inactive: [1] -0.022 | [2] -0.004 | [3] 0.012 | [4] -0.05 | [5] -0.028

USP34 (UniProt Q70CQ2)
inactive: [1] -0.002 | [2] -0.015 | [3] 0 | [4] -0.004 | [5] 0.073

ZMYND8 isoform 19 (UniProt Q9ULU4)
inactive: [1] -0.006 | [2] -0.011 | [3] 0.055 | [4] 0.011 | [5] -0.026

XPO5 (UniProt Q9HAV4)
inactive: [1] -0.046 | [2] -0.021 | [3] 0.002 | [4] -0.021 | [5] 0.032

VPS54 (UniProt Q9P1Q0)
inactive: [1] -0.157 | [2] 0.136 | [3] 0.044 | [4] 0.053 | [5] -0.217

WRN (UniProt Q14191)
inactive: [1] 0.006 | [2] -0.017 | [3] 0.009 | [4] 0.01 | [5] 0.006

ZNF609 (UniProt O15014)
inactive: [1] 0.009 | [2] 0.008 | [3] 0.078 | [4] -0.047 | [5] -0.082

ZNF593 (UniProt O00488)
inactive: [1] -0.038 | [2] 0.051 | [3] 0.008 | [4] 0.127 | [5] 0.035

WDR6 (UniProt Q9NNW5)
inactive: [1] -0.001 | [2] 0.02 | [3] 0.008 | [4] -0.021 | [5] -0.013

YDJC (UniProt A8MPS7)
inactive: [1] 0.001 | [2] -0.012 | [3] -0.003 | [4] 0.012 | [5] 0.018

USP48 isoform 8 (UniProt Q86UV5)
inactive: [1] 0.006 | [2] -0.016 | [3] 0.015 | [4] 0.003 | [5] 0.035

VPS39 (UniProt Q96JC1)
inactive: [1] -0.008 | [2] -0.002 | [3] -0.006 | [4] -0.009 | [5] 0.3

USP16 (UniProt Q9Y5T5)
inactive: [1] 0.047 | [2] -0.015 | [3] 0.011 | [4] 0.038 | [5] -0.002

WDR20 isoform 7 (UniProt Q8TBZ3)
inactive: [1] -0.037 | [2] -0.002 | [3] 0.035 | [4] -0.176 | [5] -0.124

WIPI2 (UniProt Q9Y4P8)
inactive: [1] 0.03 | [2] -0.033 | [3] -0.008 | [4] -0.055 | [5] -0.096

USP22 (UniProt Q9UPT9)
inactive: [1] 0.039 | [2] -0.025 | [3] 0.012 | [4] 0.045 | [5] 0.055

YES1 (UniProt P07947)
inactive: [1] -0.068 | [2] -0.099 | [3] 0.009 | [4] -0.045 | [5] 0

WDR41 (UniProt Q9HAD4)
inactive: [1] 0.043 | [2] 0.013 | [3] 0.02 | [4] -0.047 | [5] -0.012

WRB (UniProt O00258)
inactive: [1] 0.018 | [2] -0.021 | [3] -0.029 | [4] 0 | [5] -0.191

VPS4A (UniProt Q9UN37)
inactive: [1] -0.056 | [2] 0.034 | [3] -0.102 | [4] 0.017 | [5] 0.074

ZNF451 (UniProt Q9Y4E5)
Chain of UniProt Q9Y4E5 (Q9Y4E5 whole entry, looked up): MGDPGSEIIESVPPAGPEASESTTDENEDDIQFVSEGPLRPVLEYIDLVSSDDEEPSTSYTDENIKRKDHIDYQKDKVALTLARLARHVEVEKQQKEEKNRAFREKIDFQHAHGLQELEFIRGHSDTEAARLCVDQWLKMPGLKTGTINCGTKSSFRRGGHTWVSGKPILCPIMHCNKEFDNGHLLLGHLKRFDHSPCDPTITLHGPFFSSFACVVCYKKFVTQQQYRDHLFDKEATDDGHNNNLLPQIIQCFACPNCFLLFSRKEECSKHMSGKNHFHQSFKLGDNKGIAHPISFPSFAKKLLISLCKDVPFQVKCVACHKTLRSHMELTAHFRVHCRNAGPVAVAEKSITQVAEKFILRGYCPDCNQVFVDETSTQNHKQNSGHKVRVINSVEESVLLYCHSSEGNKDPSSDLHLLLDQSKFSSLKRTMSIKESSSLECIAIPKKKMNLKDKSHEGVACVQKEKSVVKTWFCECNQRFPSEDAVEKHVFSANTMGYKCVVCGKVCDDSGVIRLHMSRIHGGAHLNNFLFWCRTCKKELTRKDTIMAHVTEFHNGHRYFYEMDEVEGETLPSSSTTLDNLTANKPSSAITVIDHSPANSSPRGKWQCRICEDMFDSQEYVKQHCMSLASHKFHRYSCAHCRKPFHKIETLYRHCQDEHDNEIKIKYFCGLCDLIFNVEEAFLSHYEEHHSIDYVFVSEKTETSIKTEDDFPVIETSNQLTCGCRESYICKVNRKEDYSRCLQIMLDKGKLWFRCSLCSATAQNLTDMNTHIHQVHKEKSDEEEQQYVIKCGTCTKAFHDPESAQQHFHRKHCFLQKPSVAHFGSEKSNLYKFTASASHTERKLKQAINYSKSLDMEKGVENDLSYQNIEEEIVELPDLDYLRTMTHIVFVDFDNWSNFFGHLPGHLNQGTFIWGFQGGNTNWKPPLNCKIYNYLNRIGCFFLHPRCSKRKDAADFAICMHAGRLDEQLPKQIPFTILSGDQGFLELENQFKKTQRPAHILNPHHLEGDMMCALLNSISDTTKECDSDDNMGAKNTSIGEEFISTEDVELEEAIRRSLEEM
inactive: [1] -0.038 | [2] 0.03 | [3] -0.014 | [4] 0.018 | [5] 0.009

YME1L1 (UniProt Q96TA2)
inactive: [1] 0.004 | [2] -0.021 | [3] 0.032 | [4] -0.008 | [5] 0.002

ZBTB33 (UniProt Q86T24)
inactive: [1] 0.046 | [2] -0.082 | [3] 0.003 | [4] 0 | [5] -0.015

VANGL1 (UniProt Q8TAA9)
inactive: [1] 0.064 | [2] 0.088 | [3] -0.055 | [4] -0.004 | [5] -0.076

XPNPEP1 isoform 3 (UniProt Q9NQW7)
inactive: [1] -0.007 | [2] -0.025 | [3] 0.002 | [4] 0.044 | [5] -0.006
